# Inconclusive results are not listed. Calls of active or inactive are those of the source. How the source made its calls: active means hit-call score of the fitted dose curve at least 0.9, where 1 is the maximum; inconclusive means response in the unintended direction; inactive means score below 0.9.
# Assay: ATG_M_32_TRANS: Attagene TRANS-FACTORIAL HepG2 Assay for M32 Transcription Factor (Internal Marker) (AID 2282984)
# Conditions: HepG2 Attagene TRANS M32 internal marker reporter
# Experimental: ATG_TRANS is a cell-based, multiplexed-readout assay that uses HepG2, a human liver cell line, with measurements taken at 24 hours after chemical dosing in a 24-well plate.ATG_M_32_TRANS is one of 30 assay component(s) measured or calculated from the ATG_TRANS assay. It is designed to make measurements of mRNA induction, a form of inducible reporter, as detected with fluorescence intensity signals by Reverse transcription polymerase chain reaction (RT-PCR) and Capillary electrophoresis technology.Data from the assay component ATG_M_32_TRANS was analyzed into 1 assay endpoint. This assay endpoint, ATG_M_32_TRANS, was analyzed in the positive analysis fitting direction relative to DMSO as the negative control and baseline of activity. Using a type of inducible reporter, measures of mRNA for gain-of-signal activity can be used to understand the background control at the transcription factor-level as they relate to the gene . Furthermore, this assay endpoint can be referred to as a secondary readout, because this assay has produced multiple assay endpoints where this one serves a background control function. To generalize the intended target to other relatable targets, this assay endpoint is annotated to the background measurement intended target family, where the subfamily is internal marker.
# Human liver HepG2 cells are transiently transfected with multiple reporter transcription units (MRTUs) in 6-well plates using FuGene 6 reagent (Roche; 3 ml FuGene/1 mg DNA). The MRTU constructs are regulated by a cis-regulating element (promoter). […] A major difference between the CIS and TRANS system is that in CIS activities of endogenous TFs are measured, whereas the TRANS assay evaluates changes in activities of exogenous, chimeric NR-Gal4 proteins. […] At the end of 24 hour incubation, total RNA was isolated using TriZol reagent (Invitrogen). The isolated RNA is then reverse-transcribed using oligo(dT) primer and Mo-MLV reverse transcriptase (Invitrogen) with DNAse I (Ambion) treatment for 30 min. The one-tenth of the produced cDNA was amplified by PCR using Taq DNA polymerase (Invitrogen) and two reporter sequence-specific primers. The PCR products were fluorescently labeled by primer extension with 6-arboxyfluorescein (6-FAM) 5'-labeled reporter sequence-specific primer (2 min at 95 C, 20 s at 68 C and 10 min at 72 C) and these products were digested with 5U of HpaI (New England Biolabs) for 2h at 37 C. The fragments were purified using Qiaquick PCR columns (Qiagen), analyzed on an ABI 3130xL genetic analyzer (Applied Biosystems) with peak positions identified by using a set of X-rhodamine (ROX)-labeled MapMarker1000 molecular weight standards (BioVentures). The raw capillary electrophoresis data was processed using Attagraph software (Attagene).
row,Structure (SMILES),outcome
1,CC[N+](CC)(CC)CC,inactive
2,O=C(O)COc1ccc(Cl)cc1,inactive
3,BrCC(Br)c1ccccc1 (stereo not given),inactive
4,C[N+](C)(C)Cc1ccccc1,inactive
5,Cc1cc(-c2cc(C)c(N)c(C)c2)cc(C)c1N,inactive
6,CCC(C)(C#N)N=NC(C)(C#N)CC (stereo not given),inactive
7,OC[P+](CO)(CO)CO,inactive
8,CC(C)CP(=S)(S)CC(C)C,inactive
9,C=C(C)C(=O)OCCCCOC(=O)C(=C)C,inactive
10,[F][Sn]([c]1ccccc1)([c]1ccccc1)[c]1ccccc1,inactive
11,c1cc[c]([Sb]([c]2ccccc2)[c]2ccccc2)cc1,inactive
12,CC(C)N(C(=O)CCl)c1ccccc1,inactive
13,CC1(C)[C@H](C(=O)O[C@H](C#N)c2cccc(Oc3ccccc3)c2)[C@@H]1/C=C(\Cl)C(F)(F)F,inactive
14,Oc1c(Cl)cc(Cl)cc1Cl,inactive
15,ClCc1ccccc1CCl,inactive
16,CCOC(=O)OC1=C(c2cc(C)ccc2C)C(=O)NC12CCC(OC)CC2 (stereo not given),inactive
17,COc1ccccc1N,inactive
18,Cc1cc(Cl)ccc1OC(C)C(=O)O (stereo not given),inactive
19,O=C1C=CC(=O)c2ccccc21,inactive
20,Cc1ccc2nc3sc(=O)sc3nc2c1,inactive

row,Structure (SMILES),outcome
1,COP(=S)(OC)Oc1cc(Cl)c(I)cc1Cl,inactive
2,CCNc1nc(NCC)nc(SC)n1,inactive
3,ClCCN1CCOCC1,inactive
4,CC(C)(COCC1CO1)COCC1CO1 (stereo not given),inactive
5,O=C(O)C1(c2ccc3c(c2)OC[C@H](Cc2ccc(-c4ccccc4)cc2)[C@H]3O)CCCC1,inactive
6,CCOP(=S)(OCC)SCS(=O)(=O)C(C)(C)C,inactive
7,CN(CCCC(O)c1cccnc1)N=O (stereo not given),inactive
8,O=S1(=O)OC(c2cc(Br)c(O)c(Br)c2)(c2cc(Br)c(O)c(Br)c2)c2ccccc21,inactive
9,C#CCO,inactive
10,O=c1nc(O)n(Cl)c(=O)n1Cl,inactive
11,CN(C1CCCCC1)C1CCCCC1,inactive
12,C=CCc1ccccc1O,inactive
13,ClCc1ccccc1Cl,inactive
14,O=NN1CCCCCCC1,inactive
15,Cc1cc(C)cc(C)c1,inactive
16,O=C(NC(=O)c1c(F)cccc1F)Nc1cc(Cl)c(F)c(Cl)c1F,inactive
17,N#CCCC(Br)(C#N)CBr (stereo not given),inactive
18,CCCCCCCCCCCCOS(=O)(=O)O,inactive
19,O=C(NC(=O)c1c(F)cccc1F)Nc1ccc(Cl)cc1,inactive
20,CC(C)(C)c1ccc(CCOc2ncnc3ccccc23)cc1,inactive

# Source: PubChem BioAssay (EPA / NIEHS)
